# In article PMC7862700, “An all-to-all approach to the identification of sequence-specific readers for epigenetic DNA modifications on cytosine”:
# Legend:
# Assay in all cases: DAPPL (digital affinity profiling via proximity ligation, sequencing); 10 mM Tris-HCl pH 7.5, 50 mM NaCl, 1 mM DTT, 4% glycerol, room temperature, 30 min; GST-TFs on glutathione beads, 16-mer random dsDNA library, 0.1% formaldehyde crosslink after washing; high values mean tight binding
# FLI1 = molecular target: T1, FLI1 (Homo sapiens, UniProt Q01543 1-452); settings: protein: recombinant; tags: N-terminal GST; dsDNA, one strand shown
# T1 sequence: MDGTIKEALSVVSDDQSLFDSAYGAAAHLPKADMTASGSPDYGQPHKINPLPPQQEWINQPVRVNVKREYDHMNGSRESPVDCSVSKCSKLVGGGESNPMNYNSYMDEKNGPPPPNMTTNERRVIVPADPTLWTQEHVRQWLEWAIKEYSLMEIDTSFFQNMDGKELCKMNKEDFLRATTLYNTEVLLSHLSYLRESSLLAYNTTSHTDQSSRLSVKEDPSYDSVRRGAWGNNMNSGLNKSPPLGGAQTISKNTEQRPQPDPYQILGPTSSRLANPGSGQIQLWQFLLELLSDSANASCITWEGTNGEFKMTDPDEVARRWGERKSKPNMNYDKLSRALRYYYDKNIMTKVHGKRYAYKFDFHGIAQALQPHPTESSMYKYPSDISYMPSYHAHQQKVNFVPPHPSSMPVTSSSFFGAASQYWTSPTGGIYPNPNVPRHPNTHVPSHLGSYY
# In short: (§1)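 Binding signal is defined as a hexamer's read frequency for one factor over its frequency for the tag-only sample. To obtain reads, GST-fused human transcription factors were expressed in yeast, captured on glutathione beads, barcoded with DNA and pooled with that sample. Pools met 200 nmole of a 16-mer random double-stranded DNA library in Tris/NaCl/DTT/glycerol buffer for 30 min at room temperature before washing, 0.1% formaldehyde crosslinking, proximity ligation (BsaI/T4 ligase, 1 h, 37 °C), PCR and Illumina NextSeq500 sequencing.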
# ELK1 = molecular target: T2, ELK1 (Homo sapiens, UniProt P19419 1-428); settings: protein: recombinant; tags: N-terminal GST; dsDNA, one strand shown
# T2 sequence: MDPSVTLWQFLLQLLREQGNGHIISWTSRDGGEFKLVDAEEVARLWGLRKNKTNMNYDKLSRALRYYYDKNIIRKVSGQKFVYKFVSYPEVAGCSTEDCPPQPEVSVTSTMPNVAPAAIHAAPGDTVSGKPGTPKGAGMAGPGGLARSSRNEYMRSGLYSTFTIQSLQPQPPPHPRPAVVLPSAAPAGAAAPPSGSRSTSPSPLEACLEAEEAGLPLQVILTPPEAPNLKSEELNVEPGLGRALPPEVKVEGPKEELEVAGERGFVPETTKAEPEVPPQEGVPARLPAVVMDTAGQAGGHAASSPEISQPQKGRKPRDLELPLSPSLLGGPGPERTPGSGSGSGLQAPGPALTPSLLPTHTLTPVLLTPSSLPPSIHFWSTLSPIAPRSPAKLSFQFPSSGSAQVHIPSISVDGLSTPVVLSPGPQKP
# In short: as §1
# GABPA = molecular target: T3, GABPA (Homo sapiens, UniProt Q06546 1-454); settings: protein: recombinant; tags: N-terminal GST; dsDNA, one strand shown
# T3 sequence: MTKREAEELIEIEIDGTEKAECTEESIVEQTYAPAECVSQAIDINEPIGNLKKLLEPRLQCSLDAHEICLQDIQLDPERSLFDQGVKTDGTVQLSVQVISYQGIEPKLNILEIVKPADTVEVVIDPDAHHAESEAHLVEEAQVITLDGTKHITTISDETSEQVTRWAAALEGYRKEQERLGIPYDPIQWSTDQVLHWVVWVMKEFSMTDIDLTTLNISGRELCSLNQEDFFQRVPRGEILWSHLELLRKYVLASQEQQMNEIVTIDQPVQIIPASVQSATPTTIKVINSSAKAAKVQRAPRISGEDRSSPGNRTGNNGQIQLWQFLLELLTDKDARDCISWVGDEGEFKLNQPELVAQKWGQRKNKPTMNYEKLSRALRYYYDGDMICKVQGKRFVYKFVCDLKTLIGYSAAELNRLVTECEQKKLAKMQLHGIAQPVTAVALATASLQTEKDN
# In short: as §1
# ERG = molecular target: T4, ERG (Homo sapiens, UniProt P11308 1-479); settings: protein: recombinant; tags: N-terminal GST; dsDNA, one strand shown
# T4 sequence: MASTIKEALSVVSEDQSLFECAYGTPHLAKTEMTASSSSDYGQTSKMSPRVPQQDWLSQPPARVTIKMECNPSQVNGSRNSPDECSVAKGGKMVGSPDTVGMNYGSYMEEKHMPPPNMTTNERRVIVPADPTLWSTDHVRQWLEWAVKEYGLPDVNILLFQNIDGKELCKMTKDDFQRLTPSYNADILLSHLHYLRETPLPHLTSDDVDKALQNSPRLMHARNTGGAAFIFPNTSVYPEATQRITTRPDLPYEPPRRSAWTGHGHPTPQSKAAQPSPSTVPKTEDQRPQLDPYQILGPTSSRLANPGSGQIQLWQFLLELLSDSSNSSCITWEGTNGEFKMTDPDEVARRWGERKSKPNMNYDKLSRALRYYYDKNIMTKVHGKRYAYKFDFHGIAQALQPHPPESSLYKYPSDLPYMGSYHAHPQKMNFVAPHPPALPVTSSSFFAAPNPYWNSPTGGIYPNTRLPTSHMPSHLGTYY
# In short: as §1
# ELF1 = ELF1 (Homo sapiens, UniProt P32519 1-619); settings: protein: recombinant; tags: N-terminal GST; dsDNA, one strand shown
# ELF1, sequence (P32519 whole entry): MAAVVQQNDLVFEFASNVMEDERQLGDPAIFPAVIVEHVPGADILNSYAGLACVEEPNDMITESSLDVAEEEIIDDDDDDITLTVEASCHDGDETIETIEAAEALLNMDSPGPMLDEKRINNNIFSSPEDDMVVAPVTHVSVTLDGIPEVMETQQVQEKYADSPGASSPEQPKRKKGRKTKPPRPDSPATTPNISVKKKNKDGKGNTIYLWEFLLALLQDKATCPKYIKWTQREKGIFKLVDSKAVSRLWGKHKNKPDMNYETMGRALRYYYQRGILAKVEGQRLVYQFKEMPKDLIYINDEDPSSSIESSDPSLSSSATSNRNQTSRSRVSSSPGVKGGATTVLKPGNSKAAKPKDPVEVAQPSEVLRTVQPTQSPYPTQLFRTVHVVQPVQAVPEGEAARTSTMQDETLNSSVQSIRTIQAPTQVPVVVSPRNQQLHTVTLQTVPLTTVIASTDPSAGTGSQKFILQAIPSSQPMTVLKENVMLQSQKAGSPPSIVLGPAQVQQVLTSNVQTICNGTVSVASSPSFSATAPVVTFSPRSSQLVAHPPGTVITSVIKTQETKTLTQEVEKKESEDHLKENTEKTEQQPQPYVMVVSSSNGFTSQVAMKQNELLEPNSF
# In short: as §1
# EHF = molecular target: T5, EHF (Homo sapiens, UniProt Q9NZC4 1-300); settings: protein: recombinant; tags: N-terminal GST; dsDNA, one strand shown
# T5 sequence: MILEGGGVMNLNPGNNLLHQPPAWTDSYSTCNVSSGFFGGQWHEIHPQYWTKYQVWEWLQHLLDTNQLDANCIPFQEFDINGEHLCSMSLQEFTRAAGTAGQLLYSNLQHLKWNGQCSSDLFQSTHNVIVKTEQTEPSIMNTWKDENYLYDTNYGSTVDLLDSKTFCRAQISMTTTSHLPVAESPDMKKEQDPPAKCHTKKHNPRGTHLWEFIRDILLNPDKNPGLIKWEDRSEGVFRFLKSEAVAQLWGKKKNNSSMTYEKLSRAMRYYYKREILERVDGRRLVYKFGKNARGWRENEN
# In short: as §1
# SPI1 = SPI1 (Homo sapiens, UniProt P17947 1-270); settings: protein: recombinant; tags: N-terminal GST; dsDNA, one strand shown
# In short: as §1
# SPIB = SPIB (Homo sapiens, UniProt Q01892 1-262); settings: protein: recombinant; tags: N-terminal GST; dsDNA, one strand shown
# SPIB, sequence (Q01892 whole entry): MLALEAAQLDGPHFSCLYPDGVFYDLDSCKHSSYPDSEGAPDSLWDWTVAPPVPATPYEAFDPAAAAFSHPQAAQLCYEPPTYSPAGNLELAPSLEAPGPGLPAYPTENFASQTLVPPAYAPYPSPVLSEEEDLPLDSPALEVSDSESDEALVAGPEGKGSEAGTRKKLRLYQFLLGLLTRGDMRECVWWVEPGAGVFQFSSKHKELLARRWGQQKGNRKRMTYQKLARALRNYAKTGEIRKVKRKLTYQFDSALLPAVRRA
# In short: as §1
# ELK3 = molecular target: T6, ELK3 (Homo sapiens, UniProt P41970 1-407); settings: protein: recombinant; tags: N-terminal GST; dsDNA, one strand shown
# T6 sequence: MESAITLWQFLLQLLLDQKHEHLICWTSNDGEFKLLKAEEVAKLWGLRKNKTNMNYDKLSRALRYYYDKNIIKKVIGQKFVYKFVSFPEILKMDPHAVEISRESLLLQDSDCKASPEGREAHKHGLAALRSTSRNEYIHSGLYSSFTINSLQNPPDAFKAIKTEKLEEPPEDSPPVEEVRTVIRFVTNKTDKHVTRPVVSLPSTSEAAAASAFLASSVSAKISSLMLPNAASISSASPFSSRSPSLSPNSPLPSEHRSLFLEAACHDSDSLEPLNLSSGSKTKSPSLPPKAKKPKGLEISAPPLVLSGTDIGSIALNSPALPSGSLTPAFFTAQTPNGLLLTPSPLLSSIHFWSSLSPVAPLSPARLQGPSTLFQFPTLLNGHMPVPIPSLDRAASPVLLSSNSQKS
# In short: as §1
# FEV = molecular target: T7, FEV (Homo sapiens, UniProt Q99581 1-238); settings: protein: recombinant; tags: N-terminal GST; dsDNA, one strand shown
# T7 sequence: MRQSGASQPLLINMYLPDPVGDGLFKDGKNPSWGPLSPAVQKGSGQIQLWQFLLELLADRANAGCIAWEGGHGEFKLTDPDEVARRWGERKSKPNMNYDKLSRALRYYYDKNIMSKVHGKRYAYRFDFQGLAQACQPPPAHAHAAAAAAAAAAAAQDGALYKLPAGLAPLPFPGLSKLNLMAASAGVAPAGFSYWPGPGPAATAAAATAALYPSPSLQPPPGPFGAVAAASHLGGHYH
# In short: as §1
# ETV5 = ETV5 (Homo sapiens, UniProt P41161 1-510); settings: protein: recombinant; tags: N-terminal GST; dsDNA, one strand shown
# ETV5, sequence (P41161 whole entry): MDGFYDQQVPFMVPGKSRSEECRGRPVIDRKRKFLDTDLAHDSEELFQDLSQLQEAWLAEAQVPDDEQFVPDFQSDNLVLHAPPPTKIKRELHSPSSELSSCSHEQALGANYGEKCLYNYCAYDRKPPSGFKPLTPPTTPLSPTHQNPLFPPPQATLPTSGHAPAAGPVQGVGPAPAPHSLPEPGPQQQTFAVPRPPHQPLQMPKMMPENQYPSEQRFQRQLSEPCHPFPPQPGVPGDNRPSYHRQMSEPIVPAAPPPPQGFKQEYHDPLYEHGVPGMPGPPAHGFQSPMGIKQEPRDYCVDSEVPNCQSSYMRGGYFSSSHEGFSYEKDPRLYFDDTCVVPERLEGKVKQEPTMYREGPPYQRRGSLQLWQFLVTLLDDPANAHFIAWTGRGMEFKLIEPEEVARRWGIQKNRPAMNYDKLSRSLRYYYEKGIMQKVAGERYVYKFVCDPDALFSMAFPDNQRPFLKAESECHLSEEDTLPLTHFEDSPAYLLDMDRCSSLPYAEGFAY
# In short: as §1
# HSF1 = HSF1 (Homo sapiens, UniProt Q00613 1-529); settings: protein: recombinant; tags: N-terminal GST; chain copies: 3; dsDNA, one strand shown
# HSF1, sequence (Q00613 whole entry): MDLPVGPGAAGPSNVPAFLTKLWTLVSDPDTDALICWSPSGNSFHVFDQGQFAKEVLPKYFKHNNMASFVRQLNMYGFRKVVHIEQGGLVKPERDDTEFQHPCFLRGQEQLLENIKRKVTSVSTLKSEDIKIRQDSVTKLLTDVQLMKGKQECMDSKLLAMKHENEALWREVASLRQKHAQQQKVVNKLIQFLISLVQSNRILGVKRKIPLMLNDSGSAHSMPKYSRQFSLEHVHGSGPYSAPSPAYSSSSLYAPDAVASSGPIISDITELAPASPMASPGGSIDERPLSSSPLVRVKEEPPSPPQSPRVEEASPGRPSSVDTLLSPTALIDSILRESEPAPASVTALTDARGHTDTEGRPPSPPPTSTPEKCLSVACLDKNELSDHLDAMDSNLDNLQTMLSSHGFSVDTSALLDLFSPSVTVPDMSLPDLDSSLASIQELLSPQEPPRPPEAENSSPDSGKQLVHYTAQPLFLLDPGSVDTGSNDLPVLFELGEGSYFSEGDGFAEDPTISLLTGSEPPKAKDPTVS
# In short: as §1
# SPIC = molecular target: T8, SPIC (Homo sapiens, UniProt Q8N5J4 1-248); settings: protein: recombinant; tags: N-terminal GST; dsDNA, one strand shown
# T8 sequence: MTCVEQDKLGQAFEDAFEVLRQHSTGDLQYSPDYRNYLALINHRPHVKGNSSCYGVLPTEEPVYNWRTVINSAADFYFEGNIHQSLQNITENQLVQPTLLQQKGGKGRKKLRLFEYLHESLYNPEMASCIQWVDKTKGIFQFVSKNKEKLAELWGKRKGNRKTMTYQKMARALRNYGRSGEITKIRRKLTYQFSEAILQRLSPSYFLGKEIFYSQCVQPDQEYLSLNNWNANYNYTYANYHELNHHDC
# In short: as §1
# ELF4 = ELF4 (Homo sapiens, UniProt Q99607 1-663); settings: protein: recombinant; tags: N-terminal GST; dsDNA, one strand shown
# ELF4, sequence (Q99607 whole entry): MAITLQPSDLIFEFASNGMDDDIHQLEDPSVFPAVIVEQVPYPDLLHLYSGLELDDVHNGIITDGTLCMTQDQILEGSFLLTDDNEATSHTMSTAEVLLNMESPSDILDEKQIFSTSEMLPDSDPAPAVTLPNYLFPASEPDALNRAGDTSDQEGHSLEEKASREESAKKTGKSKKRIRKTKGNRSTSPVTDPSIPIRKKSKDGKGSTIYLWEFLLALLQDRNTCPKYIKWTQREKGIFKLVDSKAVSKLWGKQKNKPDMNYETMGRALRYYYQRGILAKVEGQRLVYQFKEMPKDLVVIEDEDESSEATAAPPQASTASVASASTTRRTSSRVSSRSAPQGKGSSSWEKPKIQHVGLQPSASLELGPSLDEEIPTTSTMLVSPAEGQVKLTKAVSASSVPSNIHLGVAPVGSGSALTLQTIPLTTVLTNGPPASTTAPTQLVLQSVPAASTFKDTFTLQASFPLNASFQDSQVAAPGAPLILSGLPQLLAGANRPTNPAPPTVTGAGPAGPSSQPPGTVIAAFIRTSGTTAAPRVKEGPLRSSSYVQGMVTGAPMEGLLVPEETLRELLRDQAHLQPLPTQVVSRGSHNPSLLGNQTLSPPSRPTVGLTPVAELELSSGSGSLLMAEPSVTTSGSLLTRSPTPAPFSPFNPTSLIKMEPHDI
# In short: as §1
# ELK4 = molecular target: T9, ELK4 (Homo sapiens, UniProt P28324-2 1-405); settings: protein: recombinant; tags: N-terminal GST; dsDNA, one strand shown
# T9 sequence: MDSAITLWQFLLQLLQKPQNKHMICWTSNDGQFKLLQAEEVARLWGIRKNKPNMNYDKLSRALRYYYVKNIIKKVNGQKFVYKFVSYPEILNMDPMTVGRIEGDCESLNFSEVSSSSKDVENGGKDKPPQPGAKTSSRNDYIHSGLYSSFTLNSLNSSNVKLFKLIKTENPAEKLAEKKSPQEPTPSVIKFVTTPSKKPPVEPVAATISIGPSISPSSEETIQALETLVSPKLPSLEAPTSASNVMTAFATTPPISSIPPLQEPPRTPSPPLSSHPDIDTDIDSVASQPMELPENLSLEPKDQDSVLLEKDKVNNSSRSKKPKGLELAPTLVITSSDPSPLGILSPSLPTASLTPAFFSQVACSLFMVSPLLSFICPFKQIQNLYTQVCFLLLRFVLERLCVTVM
# In short: as §1
# ETV2 = molecular target: T10, ETV2 (Homo sapiens, UniProt O00321 1-342); settings: protein: recombinant; tags: N-terminal GST; dsDNA, one strand shown
# T10 sequence: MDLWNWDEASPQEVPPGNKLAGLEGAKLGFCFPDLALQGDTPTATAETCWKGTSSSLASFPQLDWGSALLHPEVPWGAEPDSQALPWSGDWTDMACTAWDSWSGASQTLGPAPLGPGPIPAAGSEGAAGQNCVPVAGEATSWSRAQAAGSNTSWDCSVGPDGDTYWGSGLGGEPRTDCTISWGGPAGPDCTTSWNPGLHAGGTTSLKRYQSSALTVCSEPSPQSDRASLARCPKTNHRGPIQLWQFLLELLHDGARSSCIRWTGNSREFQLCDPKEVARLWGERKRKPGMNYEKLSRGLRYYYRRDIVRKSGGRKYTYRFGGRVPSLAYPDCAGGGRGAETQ
# In short: as §1
# ELF3 = molecular target: T11, ELF3 (Homo sapiens, UniProt P78545 1-371); settings: protein: recombinant; tags: N-terminal GST; dsDNA, one strand shown
# T11 sequence: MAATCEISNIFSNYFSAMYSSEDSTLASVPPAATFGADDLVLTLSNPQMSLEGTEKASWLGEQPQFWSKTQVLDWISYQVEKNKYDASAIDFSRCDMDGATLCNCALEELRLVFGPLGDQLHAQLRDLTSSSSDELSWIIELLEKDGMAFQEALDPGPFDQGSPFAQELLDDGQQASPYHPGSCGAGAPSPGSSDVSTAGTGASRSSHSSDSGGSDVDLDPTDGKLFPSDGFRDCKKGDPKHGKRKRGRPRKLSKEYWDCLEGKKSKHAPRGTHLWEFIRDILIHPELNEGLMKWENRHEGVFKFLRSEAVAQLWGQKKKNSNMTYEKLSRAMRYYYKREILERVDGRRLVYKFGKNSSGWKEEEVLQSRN
# In short: as §1
# CRX = CRX (Homo sapiens, UniProt O43186 1-299); settings: protein: recombinant; tags: N-terminal GST; dsDNA, one strand shown
# CRX, sequence (O43186 whole entry): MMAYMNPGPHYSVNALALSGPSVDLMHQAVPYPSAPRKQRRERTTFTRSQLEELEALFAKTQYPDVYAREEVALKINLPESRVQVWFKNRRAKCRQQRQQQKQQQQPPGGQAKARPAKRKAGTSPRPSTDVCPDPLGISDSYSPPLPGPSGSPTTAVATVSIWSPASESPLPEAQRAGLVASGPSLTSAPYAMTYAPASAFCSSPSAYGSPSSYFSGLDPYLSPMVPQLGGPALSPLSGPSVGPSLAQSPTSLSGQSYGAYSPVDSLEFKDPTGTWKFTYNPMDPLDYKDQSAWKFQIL
# In short: as §1
# ETV1 = ETV1 (Homo sapiens, UniProt P50549 1-477); settings: protein: recombinant; tags: N-terminal GST; dsDNA, one strand shown
# ETV1, sequence (P50549 whole entry): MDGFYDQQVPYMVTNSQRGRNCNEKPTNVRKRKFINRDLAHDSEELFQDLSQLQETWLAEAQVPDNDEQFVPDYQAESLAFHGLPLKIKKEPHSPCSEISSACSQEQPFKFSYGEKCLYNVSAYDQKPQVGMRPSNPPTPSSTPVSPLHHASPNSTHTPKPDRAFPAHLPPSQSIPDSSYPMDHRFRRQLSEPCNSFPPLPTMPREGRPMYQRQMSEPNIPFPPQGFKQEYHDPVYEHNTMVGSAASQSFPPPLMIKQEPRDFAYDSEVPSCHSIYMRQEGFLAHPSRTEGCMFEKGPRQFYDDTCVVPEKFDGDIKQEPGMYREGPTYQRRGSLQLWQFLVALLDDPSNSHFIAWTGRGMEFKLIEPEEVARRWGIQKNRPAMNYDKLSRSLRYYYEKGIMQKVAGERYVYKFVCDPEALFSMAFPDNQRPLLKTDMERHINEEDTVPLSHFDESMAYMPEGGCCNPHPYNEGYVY
# In short: as §1
sequence,measurement,setting,value
AATGCA,binding signal,FLI1,"1.25 fold enrichment (6-mer frequency, TF over GST control)"
same,binding signal,ELK1,"1.28 fold enrichment (6-mer frequency, TF over GST control)"
same,binding signal,GABPA,"1.28 fold enrichment (6-mer frequency, TF over GST control)"
same,binding signal,ERG,"1.29 fold enrichment (6-mer frequency, TF over GST control)"
same,binding signal,ELF1,"1.27 fold enrichment (6-mer frequency, TF over GST control)"
same,binding signal,EHF,"1.25 fold enrichment (6-mer frequency, TF over GST control)"
same,binding signal,SPI1,"1.21 fold enrichment (6-mer frequency, TF over GST control)"
same,binding signal,SPIB,"1.34 fold enrichment (6-mer frequency, TF over GST control)"
same,binding signal,ELK3,"1.3 fold enrichment (6-mer frequency, TF over GST control)"
same,binding signal,FEV,"1.31 fold enrichment (6-mer frequency, TF over GST control)"
same,binding signal,ETV5,"1.29 fold enrichment (6-mer frequency, TF over GST control)"
same,binding signal,HSF1,"1.11 fold enrichment (6-mer frequency, TF over GST control)"
same,binding signal,SPIC,"1.28 fold enrichment (6-mer frequency, TF over GST control)"
same,binding signal,ELF4,"1.3 fold enrichment (6-mer frequency, TF over GST control)"
same,binding signal,ELK4,"1.31 fold enrichment (6-mer frequency, TF over GST control)"
same,binding signal,ETV2,"1.25 fold enrichment (6-mer frequency, TF over GST control)"
same,binding signal,ELF3,"1.33 fold enrichment (6-mer frequency, TF over GST control)"
same,binding signal,CRX,"1.14 fold enrichment (6-mer frequency, TF over GST control)"
same,binding signal,ETV1,"1.25 fold enrichment (6-mer frequency, TF over GST control)"
